TDP1 cell CPT – growth inhibition of DT40 Tdp1-/-;hTDP1 cells with camptothecin (screen for TDP1 inhibitors); Potency, µM (top dose mostly 46.2 µM), inactives show at the top dose activity change, negative = growth inhibition, hits mostly inhibitors; AID 686979; 420,000 compounds, 12% hits; chicken DT40 Tdp1-/-;hTDP1 cells + 20 nM CPT, ATP luminescence, 48 h; note: potency is the fitted concentration of half-maximal effect; nearly all actives have a fitted effect of over 55% in size
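Cell growth measured by CellTiter-Glo luminescence after a minimum 48 h, 37 C compound exposure with 20 nM CPT in Tdp1-knockout DT40 cells stably expressing hTDP1, seeded 400/well; qHTS titration format.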
HT1080 IDH1KD tx – kills HT-1080 cells with IDH1 knockdown | AID 686971 | 360,000 compounds, 2% hits | HT-1080 IDH1 knockdown viability, ATP luminescence, 48 h | Potency, µM (titrated, usually from 46.1 µM), without a hit: at the highest dose activity, negative = toxicity, most hits filed as cytotoxic;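 note: potency is the fitted concentration of half-maximal effect; 0% = DMSO wells and -100% = cell-free medium wells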
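HT-1080-IDH1KD cells (IDH1 knocked down), 750/well in RPMI with 5% FBS, treated with compound 48 h at 37 degrees C. Viability by CellTiter-Glo luminescence, normalised to DMSO and no-cell wells; concentration-response curves classed.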
DT40 TDP1 no CPT – qHTS for Inhibitors of human tyrosyl-DNA phosphodiesterase 1 (TDP1): qHTS in cells in absence of CPT; Potency, µM (doses to about 46.2 µM), for inactives: at the top dose activity change, negative = growth inhibition, most hits filed as inhibitors; 420,000 compounds, 15% hits; DT40 Tdp1-/- hTDP1 cells, no CPT, ATP luminescence, 48 h; note: potency is the fitted concentration of half-maximal effect; nearly all actives have a fitted effect of over 55% in size
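DT40 Tdp1-/-;hTDP1 cells, no CPT (DMSO vehicle only), 400 cells/well; compounds pin-transferred; ≥48 hr, 37 °C; CellTiter-Glo 30 min RT dark, luminescence read.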
IL-1B inflam inh – inhibitors of inflammasome signaling (IL-1 beta secretion); THP-1 LPS/ATP IL-1B secretion, AlphaLISA, 16 h; active compounds read low; activity change, % at 57.5 µM; 360,000 compounds, 4.7% hits; AID 743279; in the data active = activity change below about -50%; inconclusive = mostly about -30% to -49%
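THP-1 cells pretreated 1 hr with compounds (up to 57.5 uM final), then stimulated with LPS (250 ng/mL final) plus ATP (1.25 mM final); secreted IL-1B measured by AlphaLISA after 16 hr, decreased signal indicating inhibition.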
HT1080NT lethal – kills 2HG-producing HT-1080-NT fibrosarcoma cells. HT-1080-NT fibrosarcoma viability, CellTiter-Glo ATP luminescence, 48 h. AID 686970. Potency, µM (titrated, usually from 46.1 µM), for the others: at the top dose activity, negative = less viability, hits mostly cytotoxic. 360,000 compounds, 1.6% hits;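 note: NT is the 2HG producing partner of a matched IDH1 knockdown line; potency is the fitted concentration of half-maximal effect; 0% = DMSO-treated cells and -100% = media-only wells without cells; nearly all actives have a fitted effect of over 55% in size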
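Luminescent CellTiter-Glo readout after 48 hours of compound exposure at 37 degrees C defined viability of HT-1080-NT cells. Activity was normalized to DMSO wells and cell-free media wells; concentration-response curves were fitted and assigned curve classes.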
ELG1 repair inh – inhibitors of ELG1-dependent DNA repair in HEK293T cells. HEK293T ELG1-luciferase reporter, luminescence, 16 h; DNA damage induced by 5-fluorouridine. Potency, µM (series often up to 46.1 µM), for inactives: at the highest dose activity change, negative = inhibition, most hits filed as inhibitors. 330,000 compounds, 2.3% hits. AID 504467; note: potency is the fitted concentration of half-maximal effect; nearly all actives have a fitted effect of over 55% in size
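5-Fluorouridine DNA damage + compound/DMSO, 2,000 cells/well, 16 h, 37 °C/5% CO2. ONE-Glo, 30 min RT, luminescence. Readout = decrease in reporter signal.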
Numbers without * were called inactive; ? = inconclusive; nt = no result shown. Hits are enriched below; roughly 19% of the tested compounds scored in any of these assays. Unless noted, calls come from the whole dose curve; as a rule, active = well fitted curve in the direction sought with a large enough effect; inconclusive = small, poorly fitted or top-dose-only effect, or another doubt; inactive = no such curve, though single readings can be large; an effect the other way counts as inactive or inconclusive. Unless noted, % is set by controls: 0 for no effect and ±100 for the full control effect.

SMILES	TDP1 cell CPT	HT1080 IDH1KD tx	DT40 TDP1 no CPT	IL-1B inflam inh	HT1080NT lethal	ELG1 repair inh
CCc1cccc(CC)c1NC(=O)COn1nnc2ccc(C(F)(F)F)cc21	-18.1%	-22.4%	-25.3%	-2.1	0.0%	-0.2%
CC(C)c1ccc(C(=O)Nc2ccc(N3CCOCC3)cc2)cc1	18.4µM*	?	20.6µM*	6.8	?	14.6%
COc1ccc(Oc2nc(-c3cccnc3)nc3ccccc23)cc1	?	17.6%	?	?	15.5%	?
CCN(Cc1ccccc1)S(=O)(=O)c1ccc(C(=O)Nc2nnc(-c3ccccc3OC)o2)cc1	11.6µM*	-25.3%	8.2µM*	8.9	-9.5%	?
CCCNc1nc(OCC(F)(F)F)nc(OCC(F)(F)F)n1	14.3%	2.4%	-7.3%	0.0	2.5%	12.3%
Cc1ccc2nc(-c3c[nH]c4ccccc34)c(Nc3ccc(F)cc3)n2c1	14.6µM*	nt	18.4µM*	nt	nt	nt
CCCNC(=O)c1cn(CC)c2cc(N3CCN(C)CC3)c(F)cc2c1=O	-1.9%	8.6%	-1.7%	3.3	7.4%	0.0%
O=C(N/N=C/c1ccc(O)cc1)c1csc2c1CCCC2	15.8%	-17.8%	?	-61.9*	-17.3%	26.7%
COc1ccccc1N1CCN(C(=O)CC(NC(=O)c2ccccc2Cl)c2ccccc2)CC1 (stereo unspecified)	-28.5%	-0.2%	?	-6.2	3.2%	-6.5%
COc1ccc(OC)c(-c2cc(C(=O)Nc3c(C)nn(Cc4ccc(Cl)cc4)c3C)no2)c1	?	?	20.6µM*	-62.6*	-14.1%	?
CC1(C)OC2CC3C4CC(F)C5=CC(=O)C=C[C@@]5(C)[C@@]4(F)C(O)C[C@@]3(C)[C@]2(C(=O)CO)O1 (stereo partly specified)	-13.1%	nt	1.1%	nt	nt	nt
Cc1cc(=O)oc2cc(OCC(=O)N3CC[C@@]4(O)CCCC[C@H]4C3)c(Cl)cc12	-17.9%	0.8%	?	-28.6	-1.3%	29.8%
Cc1ccc(Cl)cc1N1CCN(C(=O)CCC(=O)Nc2ccc3nc(N4CCC(C)CC4)cc(C)c3c2)CC1	23.1µM*	nt	13µM*	nt	nt	nt
Cc1nn2c(-c3cccnc3)ccnc2c1-c1ccccc1	?	0.5%	23.1µM*	-11.0	0.0%	12.0%
COc1c(C)cc(C(=O)C2CCCN(Cc3ccc(Oc4ncccn4)cc3)C2)cc1C (stereo unspecified)	?	-0.4%	14.6µM*	-11.4	-4.3%	18.3µM*
CCOC1CCCc2oc(-c3ccc(OC)cc3)c(C#CCCO)c21 (stereo unspecified)	?	?	16.4µM*	nt	-19.0%	nt
CCOC(=O)c1ccc(Nc2ncnc3ccc(C)cc23)cc1	-20.8%	-27.5%	?	7.8	-26.4%	-12.5%
COc1ccc(OC)c(/C=C/c2ccccc2)c1	-25.1%	nt	-0.7%	nt	nt	nt
CCCCCNC(=O)c1cn(CC)c2cc(N3CCN(C)CC3)c(F)cc2c1=O	-2.0%	?	?	-84.9*	16.4µM*	0.5%
Cc1ccc(-c2nc(CCNC(=O)C(=O)Nc3ccc(F)cc3F)cs2)cc1	-25.4%	nt	?	nt	nt	nt
Nc1ncnc2c1ncn2[C@@H]1O[C@H](CNCc2ccc(OCc3ccccc3)cc2)[C@@H](O)[C@H]1O	18.4µM*	-24.9%	10.3µM*	-0.3	-25.7%	?
C/C(N)=C(/C#N)C(=O)COc1ncnc2ccccc12	7.9%	1.5%	5.2%	21.4	5.3%	7.1%
Cc1c(Cl)cccc1NC(=O)c1ccc(-n2ccnc2)nc1	-10.1%	-0.5%	2.4%	-20.5	1.9%	-18.5%
